Eight molecules from PubChem BioAssay (Tox21) can be followed below.

Inconclusive results are not listed. Calls of active or inactive are those of the source. Unless noted, the call rests on the fitted dose curve.

Assay [1] is described as follows: Nuclear factor erythroid 2-related factor 2/antioxidant responsive element (Nrf2/ARE) small molecule agonists: qHTS cell viability counter screen in human keratinocytes (AID 1919968; active means well fitted curve in the direction sought with a large enough effect in the repeat runs; an effect the other way counts as inactive or inconclusive; further: nearly all actives have a fitted effect of over 55% in size; further: potency means the concentration at half of the fitted maximal effect). Put shortly:
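Seed 1,500 KeratinoSens cells per well, then incubate 5 h at 37 C/5% CO2. Add compounds in DMSO and incubate 23 h. Add CellTiter-Fluor, wait 1 h and read fluorescence.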

Assay [2] can be described thus: Nuclear factor erythroid 2-related factor 2/antioxidant responsive element (Nrf2/ARE) small molecule agonists: luciferase reporter gene qHTS assay in human keratinocytes (AID 1919969). Further: nearly all actives have a fitted effect of over 35% in size.
Assay [3] addresses Gonadotropin-releasing hormone receptor (Homo sapiens) (UniProt P30968). Put plainly: Human gonadotropin-releasing hormone receptor (GnRHR) small molecule agonists, calcium flux assay in GnRHR-HEK293 cells (AID 1920063). Further: nearly all actives have a fitted effect of over 35% in size. In a few lines: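 Cells: HEK293 stably expressing human GnRHR. Steps: overnight (18 h) culture, 1 h calcium dye loading at 37 C, compound addition, kinetic fluorescence read at 480/540 nm. Each compound tested at 15 concentrations in triplicate.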
For orientation: A change in cytosolic calcium serves as a functional read-out for many receptors and channels.

For assay [4], the target named is KiSS-1 receptor (Homo sapiens) (UniProt Q969F8). Description: Human kisspeptin (KISS1R) small molecule agonists, calcium flux assay in KISS1R-HEK293 cells (AID 1920064; active means well fitted curve in the direction sought with a large enough effect in the repeat runs; an effect the other way counts as inactive or inconclusive). In a few lines: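 Cells plated and incubated 18 h; dye added, 1 h at 37 C; compounds in DMSO pinned in; signal read at 480/540 nm every second for 3 min. Each compound tested at 15 concentrations in triplicate.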
KiSS-1 receptor (Homo sapiens), sequence (Q969F8 whole entry, looked up): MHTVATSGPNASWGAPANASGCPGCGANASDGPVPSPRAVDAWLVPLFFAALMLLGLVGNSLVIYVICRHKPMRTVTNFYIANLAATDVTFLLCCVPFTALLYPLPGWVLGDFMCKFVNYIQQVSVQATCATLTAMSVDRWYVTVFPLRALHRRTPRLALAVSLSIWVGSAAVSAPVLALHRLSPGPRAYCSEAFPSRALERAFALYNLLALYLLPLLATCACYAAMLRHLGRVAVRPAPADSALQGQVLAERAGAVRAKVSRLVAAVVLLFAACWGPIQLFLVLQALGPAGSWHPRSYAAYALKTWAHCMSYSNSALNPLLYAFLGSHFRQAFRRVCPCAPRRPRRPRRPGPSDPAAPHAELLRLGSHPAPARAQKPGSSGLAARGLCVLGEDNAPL

The nature of assay [5]: G protein-coupled receptor (GPCR) small molecule agonists, calcium flux assay: HEK293 wild type cell line counter screen (AID 1920065). Put shortly:
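Counter-screen of the Tox21 10K library for non-specific calcium release: dye-loaded cells received compounds in DMSO and were monitored by kinetic fluorescence (480/540 nm, 3 min). Fifteen concentrations, run in triplicate.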

Assay [6] can be described thus: p53 small molecule agonists, cell-based qHTS assay with rat liver microsomes (AID 1963578). Put shortly:
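p53RE-bla cells, 4,000/well, pre-incubated 5 h, then given compounds plus rat liver microsomes (0.5 mg/mL final) and NADPH (0.5 mg/mL final). Incubation 16 h at 37 C; beta-lactamase reporter read by LiveBLAzer fluorescence after 2 h at room temperature.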

Assay [7] is described as follows: p53 small molecule agonists, cell-based qHTS assay with human liver microsomes: qHTS cell viability counter screen (AID 1963579). Further: nearly all actives have a fitted effect of over 45% in size. In a few lines:
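p53RE-bla cells, 4,000/well, dosed 5 hours after plating, with human liver microsomes (0.5 mg/mL final) plus NADPH (0.5 mg/mL final), 16 hours at 37 C. Viability read as CellTiter-Glo luminescence after 30 min at room temperature.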
(qHTS replaces the single test concentration by a dilution series.)

Assay [8] is described as follows: p53 small molecule agonists, cell-based qHTS assay with rat liver microsomes: qHTS cell viability counter screen (AID 1963580). Further: nearly all actives have a fitted effect of over 45% in size. Put shortly: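 Intracellular ATP, by CellTiter-Glo luminescence, defines viability. HCT-116 p53RE-bla cells, 4,000 per well, were compound-treated in the presence of rat liver microsomes and NADPH for 16 h at 37 C.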
Assay [9] can be described thus: p53 small molecule agonists, cell-based qHTS assay: qHTS cell viability counter screen (AID 1963581). Further: nearly all actives have a fitted effect of over 45% in size. In a few lines: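 Cells: HCT-116 with p53 response element-driven beta-lactamase. Treatment: 16 h, 37 C, compounds in DMSO. Read: CellTiter-Glo luminescence after 30 min RT.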
The nature of assay [10]: p53 small molecule agonists, cell-based qHTS assay (AID 1963582; active means well fitted activation curve with a large enough effect in the signal ratio in the repeat runs, not every such curve was filed as active; the % refers to the signal ratio). Put shortly:
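Quantitative HTS in p53RE-bla cells: after a 5 h settling period, compounds delivered in DMSO were left on cells for 16 h at 37 C, and reporter induction was measured as fluorescence following 2 h substrate loading.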

Assay [11] deals with 5-hydroxytryptamine receptor 2A (Homo sapiens) (UniProt P28223). Put plainly: 5-hydroxytryptamine receptor 2A (HTR2A) small molecule antagonists, cell-based qHTS assay (AID 1963586). Further: nearly all actives have a fitted effect of over 45% in size. Put shortly:
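Antagonist-mode intracellular calcium assay: DOI (4 nM) added after 5 min compound pre-incubation at room temperature to dye-loaded HTR2A-CHO cells. Fluorescence followed for 3 min, sampled every second.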

In assay [12] the target is Muscarinic acetylcholine receptor M1 (Homo sapiens) (UniProt P11229). Put plainly: Cholinergic receptor muscarinic 1 (CHRM1) small molecule antagonists, cell-based qHTS assay (AID 1963588). Further: nearly all actives have a fitted effect of over 40% in size. In a few lines: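 CHRM1-CHO calcium-flux assay, antagonist mode. Cells were seeded 18 h, dye-loaded 1 h at 37 C and given compound for 5 min at RT, then acetylcholine was added at 50nM. FDSS fluorescence was read 3 min; 15 concentrations, three runs.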
Muscarinic acetylcholine receptor M1 (Homo sapiens), sequence (P11229 whole entry, looked up): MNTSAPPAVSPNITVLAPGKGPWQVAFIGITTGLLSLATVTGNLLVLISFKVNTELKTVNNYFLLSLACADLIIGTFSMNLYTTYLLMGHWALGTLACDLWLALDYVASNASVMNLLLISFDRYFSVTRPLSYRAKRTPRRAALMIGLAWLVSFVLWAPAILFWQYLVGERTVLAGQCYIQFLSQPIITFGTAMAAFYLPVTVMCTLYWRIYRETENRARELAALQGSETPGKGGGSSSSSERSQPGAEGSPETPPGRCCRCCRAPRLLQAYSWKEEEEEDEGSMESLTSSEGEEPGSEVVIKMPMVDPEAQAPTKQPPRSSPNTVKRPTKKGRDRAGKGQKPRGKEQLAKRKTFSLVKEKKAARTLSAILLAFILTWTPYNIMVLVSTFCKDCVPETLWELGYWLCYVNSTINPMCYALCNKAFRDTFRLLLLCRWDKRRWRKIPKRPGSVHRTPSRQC

For assay [13] the target is unchanged. Put plainly: Cholinergic receptor muscarinic 1 (CHRM1) small molecule agonists, cell-based qHTS assay (AID 1963589). Further: nearly all actives have a fitted effect of over 35% in size. In a few lines:
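Agonist-mode qHTS in CHO cells stably carrying human muscarinic M1. Intracellular calcium is tracked by fluorescence every second after compound transfer; each compound runs at 15 concentrations in three independent runs.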

The nature of assay [14]: cAMP Responsive Elements (CRE) small molecule agonists, cell-based qHTS assay (AID 1963590). Put shortly: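 Agonist mode qHTS in CRE-bla HEK 293T cells: compounds dosed from DMSO for 3 h at 37 C/5% CO2, followed by LiveBLAzer B/G FRET substrate for 2 h at room temperature.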
Assay [15] deals with Beta-2 adrenergic receptor (Homo sapiens) (UniProt P07550). Put plainly: Adrenergic beta2 receptor (ADRB2) small molecule antagonists, cell-based qHTS assay (AID 1963592). Further: series mostly up to about 92 µM; nearly all actives have a fitted effect of over 50% in size. Put shortly: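 Cells (CHO, stable ADRB2 overexpression) incubated 18-20hr at 37C; compounds added from DMSO; agonist mix (1nM isoproterenol, 100uM IBMX, 25uM Ro-20-1724) added; 0.5hr RT; d2-cAMP and anti-cAMP-cryptate added; 1hr RT; 665/615 nm read.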
Beta-2 adrenergic receptor (Homo sapiens), sequence (P07550 whole entry, looked up): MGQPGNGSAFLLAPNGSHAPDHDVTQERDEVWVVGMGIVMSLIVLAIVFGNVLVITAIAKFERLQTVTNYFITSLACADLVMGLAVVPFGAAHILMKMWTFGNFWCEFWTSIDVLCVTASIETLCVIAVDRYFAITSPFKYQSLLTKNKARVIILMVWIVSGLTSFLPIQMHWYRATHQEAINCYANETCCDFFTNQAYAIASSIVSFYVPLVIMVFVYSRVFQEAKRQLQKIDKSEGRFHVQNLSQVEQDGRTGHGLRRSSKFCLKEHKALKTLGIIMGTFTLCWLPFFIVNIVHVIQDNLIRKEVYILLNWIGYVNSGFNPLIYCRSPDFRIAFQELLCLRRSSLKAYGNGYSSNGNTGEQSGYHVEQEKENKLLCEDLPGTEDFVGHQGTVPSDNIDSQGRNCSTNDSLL

For assay [16] the target is unchanged. Description: Adrenergic beta2 receptor (ADRB2) small molecule agonists, cell-based qHTS assay (AID 1963593).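 Further: CHO cells stably overexpressing human ADRB2.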 Put shortly:
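CHO cells stably over-expressing ADRB2 were plated overnight at 37C, then dosed with compounds plus a stimulation mix containing 100uM IBMX and 25uM Ro-20-1724 for 0.5hr at room temperature. cAMP was measured by HTRF competition, 1hr.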

For assay [17], the target named is D(2) dopamine receptor (Homo sapiens) (UniProt P14416). Put plainly: Dopamine D2 receptor (DRD2) small molecule antagonists, cell-based qHTS assay (AID 1963595; active means well fitted inhibition curve with a large enough effect in the signal ratio in the repeat runs, with a control signal flat; the % refers to the signal ratio). In a few lines: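 HTRF cAMP read-out at 665 and 620 nm emission (340 nm excitation). Antagonist mode: compounds were tested against 12 nM quinpirole in DRD2-HEK293 cells, with 200 nM NKH477 raising cAMP and 0.1 mM Ro20-1724 blocking its breakdown.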
D(2) dopamine receptor (Homo sapiens), sequence (P14416 whole entry, looked up): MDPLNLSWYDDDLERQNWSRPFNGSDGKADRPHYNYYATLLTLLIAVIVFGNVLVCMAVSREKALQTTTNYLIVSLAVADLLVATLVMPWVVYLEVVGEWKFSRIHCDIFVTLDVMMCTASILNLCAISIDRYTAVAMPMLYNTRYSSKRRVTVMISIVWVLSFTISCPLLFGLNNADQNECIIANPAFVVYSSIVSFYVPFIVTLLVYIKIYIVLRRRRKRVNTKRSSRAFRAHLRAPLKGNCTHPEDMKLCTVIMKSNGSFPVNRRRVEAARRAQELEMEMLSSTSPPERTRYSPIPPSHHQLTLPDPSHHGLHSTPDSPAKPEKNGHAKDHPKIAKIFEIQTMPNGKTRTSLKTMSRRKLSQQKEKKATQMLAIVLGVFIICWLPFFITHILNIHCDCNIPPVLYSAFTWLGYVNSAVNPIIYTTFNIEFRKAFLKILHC

The target in assay [18] is 5-hydroxytryptamine receptor 2A (Homo sapiens) (UniProt P28223). Put plainly: 5-hydroxytryptamine receptor 2A (HTR2A) small molecule agonists, cell-based qHTS assay (AID 1963587). Further: nearly all actives have a fitted effect of over 30% in size. In a few lines: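 Kinetic calcium-flux fluorescence (2 min, 1 sec intervals) after compound addition in agonist mode. HTR2A-CHO cells were cultured 18 h, then dye-loaded 1 h at 37 C.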
5-hydroxytryptamine receptor 2A (Homo sapiens), sequence (P28223 whole entry, looked up): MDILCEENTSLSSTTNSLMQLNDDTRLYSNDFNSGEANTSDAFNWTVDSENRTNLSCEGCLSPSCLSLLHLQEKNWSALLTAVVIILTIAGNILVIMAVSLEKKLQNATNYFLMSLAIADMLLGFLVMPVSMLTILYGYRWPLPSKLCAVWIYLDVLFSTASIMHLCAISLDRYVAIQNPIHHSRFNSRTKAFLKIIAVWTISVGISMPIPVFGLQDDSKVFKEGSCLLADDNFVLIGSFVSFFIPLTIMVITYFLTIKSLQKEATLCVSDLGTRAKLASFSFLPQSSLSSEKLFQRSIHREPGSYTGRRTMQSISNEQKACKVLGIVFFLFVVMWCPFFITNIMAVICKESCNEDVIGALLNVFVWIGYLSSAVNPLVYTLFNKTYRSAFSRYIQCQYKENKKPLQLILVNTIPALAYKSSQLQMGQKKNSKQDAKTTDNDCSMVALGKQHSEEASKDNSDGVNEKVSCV
The nature of assay [19]: cAMP Responsive Elements (CRE) small molecule antagonists, cell-based qHTS assay (AID 1963591; active means well fitted inhibition curve with a large enough effect in the signal ratio in the repeat runs, not every such curve was filed as active; the % refers to the signal ratio). Put shortly: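 Antagonist mode: test compounds are co-incubated with the adenylyl cyclase activator NKH477 (0.25 uM final) on CRE-bla HEK293T cells for 3 h at 37 °C, followed by LiveBLAzer substrate loading.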
The target of assay [20] is D(2) dopamine receptor (Homo sapiens) (UniProt P14416). Put plainly: Dopamine D2 receptor (DRD2) small molecule agonists, cell-based qHTS assay (AID 1963594). Further: nearly all actives have a fitted effect of over 35% in size. Put shortly: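 cAMP accumulation in DRD2-HEK293 cells measured by HTRF after 1 h detection; compounds added 10 min before NKH477 (200nM […]) forskolin-analogue stimulation, 30 min at room temperature, with Ro20-1724 present at 0.1 mM final.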

Gonadotropin-releasing hormone receptor (Homo sapiens), sequence (P30968 whole entry, looked up): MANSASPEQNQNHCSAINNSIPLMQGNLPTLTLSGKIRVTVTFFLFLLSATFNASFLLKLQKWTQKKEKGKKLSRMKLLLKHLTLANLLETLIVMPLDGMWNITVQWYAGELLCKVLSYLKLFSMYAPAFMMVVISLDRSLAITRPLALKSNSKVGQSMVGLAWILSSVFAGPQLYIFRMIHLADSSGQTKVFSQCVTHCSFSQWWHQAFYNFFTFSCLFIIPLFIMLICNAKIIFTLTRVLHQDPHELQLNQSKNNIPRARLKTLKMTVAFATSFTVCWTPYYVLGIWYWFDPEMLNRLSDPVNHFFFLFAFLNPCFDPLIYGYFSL

For `COCCOc1cc2cc(C(=O)NC3CCN(C(C)C)CC3)n(CC(=O)Nc3ccc(Cl)cn3)c2cn1`, the Potency result in assay [1], in assay [2], in assay [3], in assay [4], in assay [5] and in assay [6] was “inactive” in each case. The Potency result in assay [7], in assay [8], in [9], in [10], in assay [11] and in assay [12] was “inactive” in each case. The Potency result in assay [13], in assay [14], in assay [15], in [16] and in [17] was “inactive” each time.

`Cc1cc(NC(=O)C(=O)O)cc(C)c1Oc1ccc(O)c2c1CCC2`: the Potency result in assay [1], in [2], in assay [3], in assay [4], in assay [5] and in [6] was “inactive” throughout. Besides, the Potency result in assay [7], in [8], in [9], in assay [10], in [12] and in assay [13] was “inactive” throughout. In addition, the Potency entry in [14], in assay [15], in assay [16] and in assay [17] was “inactive” each time.

Regarding `CCCOc1ccc2c(c1)CC[C@@H]1[C@@H]2CC[C@]2(C)C(OC)CC[C@@H]12` (some centres undefined), the Potency entry in [1], in assay [2], in assay [3], in assay [4], in [5] and in [6] was “inactive” throughout. In addition, the Potency entry in [7], in assay [8], in assay [9], in assay [10], in assay [11] and in assay [18] was “inactive” each time. Moreover, the Potency entry in assay [12], in [13], in assay [19], in [15], in assay [16] and in assay [20] was “inactive” throughout.

Regarding `Cc1cc2cc3c(C)cc(=O)oc3c(C)c2o1`, the Potency result in assay [1], in [2], in assay [3], in [4], in [5] and in assay [6] was “inactive” in each case. The Potency result in assay [7], in assay [8], in assay [9], in assay [10], in assay [14] and in [19] was “inactive” throughout. Moreover, the Potency entry in [15], in assay [20] and in assay [17] was “inactive” each time.

For the molecule `COc1ccc(S(=O)(=O)Nc2nnc(CC(C)C)s2)cc1`, the Potency entry in assay [1], in assay [2], in assay [3], in assay [4], in [5] and in [6] was “inactive” in each case. The Potency result in [7], in assay [8], in assay [9], in assay [10], in assay [18] and in assay [12] was “inactive” in each case. For the same molecule, the Potency entry in assay [13], in assay [14], in assay [19], in [15], in assay [16] and in assay [20] was “inactive” each time. The Potency entry in assay [17] is “inactive”.

Regarding `CCc1cc(C2=C(C(=O)O)N(c3ccccc3C(F)(F)F)S(=O)(=O)c3ccccc32)cc2c1OCO2`, the Potency result in assay [1], in [2], in assay [3], in [4], in assay [5] and in [6] was “inactive” each time. Moreover, the Potency result in [7], in assay [8], in assay [9], in [18], in [12] and in [13] was “inactive” in each case. The Potency result in assay [15] and in assay [17] was “inactive” each time.

Regarding `CC(C)C(C)(C)C(C)(C)C(C)(C)S`, the Potency result in [1], in assay [2], in [3], in [4], in [5] and in assay [6] was “inactive” in each case. Further, the Potency entry in assay [7], in [8], in assay [9], in assay [10], in assay [18] and in assay [13] was “inactive” in each case. For the same molecule, the Potency result in assay [14] is “inactive”.

Regarding `CCCCCCCCCCCCCCCCCCNC(=O)OC1CCN(C(=O)OC[C@H](COC(=O)N(Cc2cccc[n+]2CC)C(=O)c2ccccc2OC)OC)CC1`, the Potency in assay [1] was 10.6 µM (active). Also, the Potency entry in assay [2], in [3], in [4], in assay [5], in [6] and in assay [7] was “inactive” each time. For the same molecule, the Potency entry in [9], in assay [11], in assay [18], in assay [13] and in [20] was “inactive” in each case.
